Laboratory results published in PubChem BioAssay (Tox21).
Records with an inconclusive call do not appear. Activity calls are given as the source filed them. Calls follow the shape of the dose curve; as a rule, active = well fitted curve in the direction sought with a large enough effect in the repeat runs; inconclusive = weak or mixed curves; inactive = no such curve, though single readings can be large; an effect the other way counts as inactive or inconclusive.

test: A CellTox Green Cytotoxicity Assay to monitor cytotoxicity in HEK293 cells - 24 hour (AID 1224875); conditions: CellTox Green fluorescence; series mostly up to 76.8 µM; activity change: at the top concentration; also: nearly all actives have a fitted effect of over 45% in size
Procedure, shortened: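 Cytotoxicity was tracked continuously in HEK293 cells by a DNA-binding dye excluded from viable cells. Compounds were transferred in DMSO 5 h after seeding; fluorescence was recorded at intervals up to 40 h.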
% is scaled to controls: 0 for no effect and ±100 for the full control effect; potency is read from the fitted curve at half-maximal effect.

Compound	activity change	Potency
O=S(=O)(O)c1ccc(N=Nc2c(O)ccc3ccccc23)cc1	-25.3% (inactive)	–
NC(=O)c1cccc([N+](=O)[O-])c1	-4.54% (inactive)	–
C=Cc1cccc(C)c1	-0.0709% (inactive)	–
CN1CCCCC1CCN1c2ccccc2Sc2ccc(S(C)=O)cc21 (stereo unspecified)	5.39% [at 35.3 µM, hits give high values] (inactive)	–
CCCCCCCCCCCCOCCOCCOCCOCCOCCOCCOCCOCCOCCO	–	13.4 µM (active)

test: A CellTox Green Cytotoxicity Assay to monitor cytotoxicity in HepG2 cells - 16 hour (AID 1224876); conditions: CellTox Green fluorescence; series mostly up to 76.8 µM; cytotoxicity increase: at the top concentration; also: nearly all actives have a fitted effect of over 45% in size
Procedure, shortened: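 Real-time, homogeneous cytotoxicity readout: dead-cell DNA staining by CellTox Green in HepG2 monolayers, fluorescence measured at timed intervals up to 40 h of continuous compound exposure.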

Compound	Potency	cytotoxicity increase
CC(=O)[C@H]1CC[C@H]2[C@@H]3CCC4=CC(=O)CC[C@]4(C)[C@H]3CC[C@]12C	inactive	–
O=[N+]([O-])c1ccc(O)cc1C(F)(F)F	–	0.889% (inactive)
OC[C@H]1O[C@H](O[C@H]2O[C@H](CO)[C@@H](O)[C@H](O)[C@H]2O)[C@H](O)[C@@H](O)[C@@H]1O	–	-1.08% (inactive)
CCCC(=O)OCOC(=O)C1=C(C)NC(C)=C(C(=O)OC)C1c1cccc(Cl)c1Cl (stereo unspecified)	–	-14.6% [at 35.3 µM] (inactive)
COc1cc(S(=O)(=O)O)c(C)cc1N=Nc1c(O)ccc2cc(S(=O)(=O)O)ccc12	–	-39.2% (inactive)
CC[N+](CC)(CC)CCOc1ccc(/C=C/c2ccccc2)cc1	–	-3.76% [at 35.3 µM] (inactive)
O=C(Nc1ccc2c(O)c(N=Nc3ccc(N=Nc4ccc(S(=O)(=O)O)cc4)cc3)c(S(=O)(=O)O)cc2c1)c1ccccc1	–	-50.6% (inactive)
CCCC[P+](C)(CCCC)CCCC	–	-7.36% (inactive)
Nc1cc(Cl)c(O)c(Cl)c1	–	-15.2% (inactive)
Clc1nnc(Cl)c2ccccc12	–	1.11% (inactive)
CCCCCCCCCCCC(=O)OCC(C)OC(=O)CCCCC(=O)O (stereo unspecified)	–	-13% [at 35.3 µM] (inactive)
Cc1c(C)c2c(c(C)c1O)CC[C@@](C)(CCC[C@H](C)CCC[C@H](C)CCCC(C)C)O2	–	4.2% (inactive)
COc1ccc2c(c1)c(CC(=O)OC/C=C(\C)CC/C=C(\C)CCC=C(C)C)c(C)n2C(=O)c1ccc(Cl)cc1	–	0.565% [at 35.3 µM] (inactive)
C=CC(=O)Nc1cc2c(Nc3ccc(F)c(Cl)c3)ncnc2cc1OCCCN1CCOCC1	21.3 µM (active)	–
Cc1cc(C(C)(C)C)cc(C)c1CC1=NCCN1	–	-3.67% [at 35.3 µM] (inactive)
CCCCN(CCCC)CC(O)c1cc(Cl)cc2c1-c1ccc(Cl)cc1/C2=C/c1ccc(Cl)cc1 (stereo unspecified)	21.3 µM (active)	–

Compound	Potency	cytotoxicity increase
NC[C@H]1O[C@H](O[C@H]2[C@H](O[C@@H]3O[C@H](CO)[C@@H](O)[C@H]3O)C(O)[C@H](N)C[C@@H]2N)[C@H](N)[C@@H](O)[C@@H]1O (stereo partly specified)	–	11% [at 6.97 µM] (inactive)
O=C(O)c1cc(O)c2ccccc2c1O	43.6 µM (active)	–
C[C@@H](O)[C@H](N)C(=O)O	–	6.33% [at 15.8 µM] (inactive)
COC1=C(OC)C(=O)C(CCCCCCCCCCO)=C(C)C1=O	–	-1.39% [at 35.3 µM] (inactive)
CCCC(=O)OCCc1ccccc1	43.6 µM (active)	–
C#C[C@]1(OC(C)=O)CC[C@H]2[C@@H]3CCC4=C/C(=N/O)CC[C@@H]4[C@H]3CC[C@@]21CC	–	-0.701% [at 35.3 µM] (inactive)
CCOC(=O)Cn1cccc1-c1nc(-c2ccc(OC)cc2)c(-c2ccc(OC)cc2)s1	–	4.45% [at 35.3 µM] (inactive)
O=C1NC(=O)[C@@H]2CC=CC[C@H]12	–	8.7% (inactive)
CC/C=C\CCCCCO	–	20.5% (inactive)
O=S(=O)(O)c1ccc(N=Nc2c(O)ccc3ccccc23)cc1	–	-26.3% (inactive)
O=C(/C=C/c1ccccc1)OC/C=C/c1ccccc1	–	1.04% (inactive)
NC(=O)c1cccc([N+](=O)[O-])c1	–	1.95% (inactive)
C=Cc1cccc(C)c1	inactive	–
CN1CCCCC1CCN1c2ccccc2Sc2ccc(S(C)=O)cc21 (stereo unspecified)	–	35.9% [at 35.3 µM] (inactive)
CCCCCCCCCCCCOCCOCCOCCOCCOCCOCCOCCOCCOCCO	23.9 µM (active)	–

test: qHTS RealTime-Glo MT Cell Viability Assay in HepG2 cells - 32 hour (AID 1224877); conditions: RealTime-Glo luminescence; series mostly up to 76.8 µM; activity change, negative = cytotoxic: at the top concentration; also: nearly all actives have a fitted effect of over 55% in size
Procedure, shortened: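 Cells + NanoLuc/prosubstrate dispensed (600 cells/well) → 5 h at 37 C/5% CO2 → compounds in DMSO transferred → 40 h incubation at 37 C, luminescence read at 0, 8, 16, 24, 32, 40 h.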

Compound	Potency	activity change, negative = cytotoxic
O=c1[nH]c2ccccc2n1CCCN1CCN(C(c2ccccc2)c2ccccc2)CC1	26.8 µM (active)	–
CC1=Nc2ccccc2C1(C)C	–	-0.375% (inactive)
CC(=O)[C@H]1CC[C@H]2[C@@H]3CCC4=CC(=O)CC[C@]4(C)[C@H]3CC[C@]12C	–	-22.2% (inactive)
OC[C@H]1O[C@H](O[C@H]2O[C@H](CO)[C@@H](O)[C@H](O)[C@H]2O)[C@H](O)[C@@H](O)[C@@H]1O	–	2.15% (inactive)
CCCC(=O)OCOC(=O)C1=C(C)NC(C)=C(C(=O)OC)C1c1cccc(Cl)c1Cl (stereo unspecified)	–	-5.49% [at 35.3 µM] (inactive)
CC[N+](CC)(CC)CCOc1ccc(/C=C/c2ccccc2)cc1	26.8 µM (active)	–
CCCC[P+](C)(CCCC)CCCC	–	0.0266% (inactive)
Nc1cc(Cl)c(O)c(Cl)c1	–	0.785% (inactive)
Clc1nnc(Cl)c2ccccc12	–	17.1% (inactive)
CCCCCCCCCCCC(=O)OCC(C)OC(=O)CCCCC(=O)O (stereo unspecified)	–	-5.11% [at 35.3 µM] (inactive)
CCOC(=O)c1ccc(C2CCC(NC[C@H](O)COc3ccc(O)c(NS(C)(=O)=O)c3)CC2)cc1 (stereo partly specified)	45.2 µM (active)	–
Cc1c(C)c2c(c(C)c1O)CC[C@@](C)(CCC[C@H](C)CCC[C@H](C)CCCC(C)C)O2	–	-12.8% (inactive)
Cc1ccc(C(=O)O)cc1	–	0.793% (inactive)
COc1ccc2c(c1)c(CC(=O)OC/C=C(\C)CC/C=C(\C)CCC=C(C)C)c(C)n2C(=O)c1ccc(Cl)cc1	–	0.476% [at 35.3 µM] (inactive)
C=CC(=O)Nc1cc2c(Nc3ccc(F)c(Cl)c3)ncnc2cc1OCCCN1CCOCC1	9.52 µM (active)	–
Cc1cc(C(C)(C)C)cc(C)c1CC1=NCCN1	–	-0.439% [at 35.3 µM] (inactive)
NC[C@H]1O[C@H](O[C@H]2[C@H](O[C@@H]3O[C@H](CO)[C@@H](O)[C@H]3O)C(O)[C@H](N)C[C@@H]2N)[C@H](N)[C@@H](O)[C@@H]1O (stereo partly specified)	–	0.467% [at 6.97 µM] (inactive)
O=C(O)c1cc(O)c2ccccc2c1O	21.9 µM (active)	–
CC(C)=CCNc1ncnc2c1ncn2[C@@H]1O[C@H](CO)[C@@H](O)[C@H]1O	–	-13.4% [at 35.3 µM] (inactive)
C[C@@H](O)[C@H](N)C(=O)O	–	-3.46% [at 15.8 µM] (inactive)
COC1=C(OC)C(=O)C(CCCCCCCCCCO)=C(C)C1=O	–	-16.1% [at 35.3 µM] (inactive)
CCCC(=O)OCCc1ccccc1	–	-0.871% (inactive)
C#C[C@]1(OC(C)=O)CC[C@H]2[C@@H]3CCC4=C/C(=N/O)CC[C@@H]4[C@H]3CC[C@@]21CC	–	3.45% [at 35.3 µM] (inactive)
O=C1NC(=O)[C@@H]2CC=CC[C@H]12	–	-3.51% (inactive)
Fc1ccc(C(c2ccc(F)cc2)N2CCNCC2)cc1	–	-7.33% [at 35.3 µM] (inactive)
CC/C=C\CCCCCO	–	-2.1% (inactive)
O=C(/C=C/c1ccccc1)OC/C=C/c1ccccc1	–	0.838% (inactive)
NC(=O)c1cccc([N+](=O)[O-])c1	–	1.09% (inactive)
C=Cc1cccc(C)c1	inactive	–
CN1CCCCC1CCN1c2ccccc2Sc2ccc(S(C)=O)cc21 (stereo unspecified)	–	0.445% [at 35.3 µM] (inactive)
